# Measured values taken from PubChem BioAssay AID1159580 (chemical genetic matrix, 2015).
# In all, about 5,500 compounds went through this assay and about 2,000 (36%) were called active. Not shown: some 18% with an inconclusive outcome. Some of the results follow. A number with no mark means an inactive call. Cut-off read from the data, not from the text of the source: active = normalized growth mostly below about 0.91 (no sharp cut-off); inconclusive = no clear call, values can overlap the other calls; inactive = mostly above about 0.92.
# Assay: chemical genetic growth profiling, strain panel (AID 1159580);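 note: tested at 20 µM; growth read once vehicle control cultures reached saturation at 30 °C; 1 = growth at the plate median or of vehicle wells; lower values mean less growth of the strain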
# Conditions: S. cerevisiae deletion strains, growth OD
# [1] = locus YAR019C, strain CDC15, hits give low values
# [2] = locus YBL105C, strain PKC1, hits give low values
# [3] = locus YBR135W, strain CKS1, hits give low values
# [4] = locus YBR136W, strain MEC1, hits give low values
# [5] = locus YBR160W, strain CDC28, hits give low values
# [6] = locus YDL017W, strain CDC7, hits give low values
# [7] = locus YDL028C, strain MPS1, hits give low values
# [8] = locus YDL101C, strain DUN1, hits give low values
# [9] = locus YDL108W, strain KIN28, hits give low values
# [10] = locus YDL132W, strain cdc53, hits give low values
# [11] = locus YDL214C, strain PRR2, hits give low values
# [12] = locus YDR052C, strain DBF4, hits give low values
# [13] = locus YDR054C, strain cdc34, hits give low values
# [14] = locus YDR226W, strain ADK1, hits give low values
# [15] = locus YDR477W, strain SNF1, hits give low values
# [16] = locus YER123W, strain YCK3, hits give low values
# [17] = locus YER133W, strain GLC7, hits give low values
# [18] = locus YFL009W, strain cdc4, hits give low values
# [19] = locus YFL029C, strain CAK1, hits give low values
# [20] = locus YFR003C, strain YPI1, hits give low values
# [21] = locus YFR019W, strain FAB1, hits give low values
# [22] = locus YFR028C, strain CDC14, hits give low values
# [23] = locus YGR040W, strain KSS1, hits give low values
# [24] = locus YGR052W, strain FMP48, hits give low values
# [25] = locus YGR092W, strain DBF2, hits give low values
# [26] = locus YHR030C, strain SLT2, hits give low values
# [27] = locus YHR079C, strain IRE1, hits give low values
# [28] = locus YHR082C, strain KSP1, hits give low values
# [29] = locus YHR205W, strain SCH9, hits give low values
# [30] = locus YIL147C, strain SLN1, hits give low values
# [31] = locus YJL095W, strain BCK1, hits give low values
# [32] = locus YJL128C, strain PBS2, hits give low values
# [33] = locus YJL157C, strain FAR1, hits give low values
# [34] = locus YJR016C, strain ILV3, hits give low values
# [35] = locus YJR066W, strain TOR1 (second series), hits give low values
# [36] = locus YJR066W, strain TOR1, hits give low values
# [37] = locus YKL048C, strain ELM1, hits give low values
# [38] = locus YKL067W, strain YNK1, hits give low values
# [39] = locus YKL101W, strain HSL1, hits give low values
# [40] = locus YKL193C, strain SDS22, hits give low values
# [41] = locus YKL203C, strain TOR2, hits give low values
# [42] = locus YLR113W, strain HOG1, hits give low values
# [43] = locus YLR133W, strain CKI1, hits give low values
# [44] = locus YLR403W, strain SFP1, hits give low values
# [45] = locus YML070W, strain DAK1, hits give low values
# [46] = locus YMR001C, strain CDC5, hits give low values
# [47] = locus YMR205C, strain PFK2 (second series), hits give low values
# [48] = locus YMR277W, strain FCP1, hits give low values
# [49] = locus YNL006W, strain LST8, hits give low values
# [50] = locus YNL020C, strain ARK1, hits give low values
# [51] = locus YNL161W, strain CBK1, hits give low values
# [52] = locus YNL183C, strain NPR1, hits give low values
# [53] = locus YNL207W, strain RIO2, hits give low values
# [54] = locus YNL222W, strain SSU72, hits give low values
# [55] = locus YNL307C, strain MCK1 (second series), hits give low values
# [56] = locus YOL078W, strain AVO1, hits give low values
# [57] = locus YOL136C, strain PFK27, hits give low values
# [58] = locus YOR061W, strain CKA2, hits give low values
# [59] = locus YOR119C, strain RIO1, hits give low values
# [60] = locus YOR231W, strain MKK1, hits give low values
# [61] = locus YOR329C, strain SCD5, hits give low values
# [62] = locus YPL031C, strain PHO85, hits give low values
# [63] = locus YPL153C, strain RAD53, hits give low values
# [64] = locus YPL204W, strain HRR25, hits give low values
# [65] = locus YPL209C, strain IPL1, hits give low values
# [66] = locus YPL256C, strain CLN2, hits give low values
# [67] = locus YPR025C, strain CCL1, hits give low values
# [68] = locus YPR106W, strain ISR1, hits give low values
# [69] = locus YPR111W, strain DBF20, hits give low values
# [70] = strain NNK1, hits give low values
# [71] = strain TSCII, hits give low values
smiles,measurement,setting,value
CC1=CC(=O)N(c2ccc(OC(F)(F)F)cc2)C1=O,normalized growth,[1],0.852 (active)
same,normalized growth,[2],0.873 (active)
same,normalized growth,[3],0.857 (active)
same,normalized growth,[4],0.87 (active)
same,normalized growth,[5],0.873 (active)
same,normalized growth,[6],0.872 (active)
same,normalized growth,[7],0.857 (active)
same,normalized growth,[8],0.869 (active)
same,normalized growth,[9],0.868 (active)
same,normalized growth,[10],0.847 (active)
same,normalized growth,[11],0.467 (active)
same,normalized growth,[12],0.883 (active)
same,normalized growth,[13],0.853 (active)
same,normalized growth,[14],0.862 (active)
same,normalized growth,[15],0.377 (active)
same,normalized growth,[16],0.281 (active)
same,normalized growth,[17],0.339 (active)
same,normalized growth,[18],0.849 (active)
same,normalized growth,[19],0.837 (active)
same,normalized growth,[20],0.878 (active)
same,normalized growth,[21],0.512 (active)
same,normalized growth,[22],0.865 (active)
same,normalized growth,[23],0.384 (active)
same,normalized growth,[24],0.421 (active)
same,normalized growth,[25],0.217 (active)
same,normalized growth,[26],0.283 (active)
same,normalized growth,[27],0.35 (active)
same,normalized growth,[28],0.316 (active)
same,normalized growth,[29],0.331 (active)
same,normalized growth,[30],0.873 (active)
same,normalized growth,[31],0.302 (active)
same,normalized growth,[32],0.9
same,normalized growth,[33],0.487 (active)
same,normalized growth,[34],0.862 (active)
same,normalized growth,[35],0.39 (active)
same,normalized growth,[36],0.272 (active)
same,normalized growth,[37],0.556 (active)
same,normalized growth,[38],0.509 (active)
same,normalized growth,[39],0.494 (active)
same,normalized growth,[40],0.863 (active)
same,normalized growth,[41],0.382 (active)
same,normalized growth,[42],0.336 (active)
same,normalized growth,[43],0.531 (active)
same,normalized growth,[44],0.326 (active)
same,normalized growth,[45],0.401 (active)
same,normalized growth,[46],0.854 (active)
same,normalized growth,[47],0.563 (active)
same,normalized growth,[48],0.868 (active)
same,normalized growth,[49],0.885 (active)
same,normalized growth,[50],0.558 (active)
same,normalized growth,[51],0.865 (active)
same,normalized growth,[52],0.201 (active)
same,normalized growth,[53],0.847 (active)
same,normalized growth,[54],0.864 (active)
same,normalized growth,[55],0.413 (active)
same,normalized growth,[56],0.858 (active)
same,normalized growth,[57],0.436 (active)
same,normalized growth,[58],0.576 (active)
same,normalized growth,[59],0.384 (active)
same,normalized growth,[60],0.4 (active)
same,normalized growth,[61],0.869 (active)
same,normalized growth,[62],0.311 (active)
same,normalized growth,[63],0.372 (active)
same,normalized growth,[64],0.391 (active)
same,normalized growth,[65],0.862 (active)
same,normalized growth,[66],0.33 (active)
same,normalized growth,[67],0.855 (active)
same,normalized growth,[68],0.901
same,normalized growth,[69],0.907
same,normalized growth,[70],0.893
same,normalized growth,[71],0.859 (active)
CC1=CC(=O)N(c2ccc(F)c(Cl)c2)C1=O,normalized growth,[1],0.966
same,normalized growth,[2],0.974
same,normalized growth,[3],0.964
same,normalized growth,[4],0.971
same,normalized growth,[5],0.975
same,normalized growth,[6],0.966
same,normalized growth,[7],0.976
same,normalized growth,[8],0.76 (active)
same,normalized growth,[9],0.979
same,normalized growth,[10],0.986
same,normalized growth,[11],0.345 (active)
same,normalized growth,[12],0.978
same,normalized growth,[13],0.983
same,normalized growth,[14],0.97
same,normalized growth,[15],0.376 (active)
same,normalized growth,[16],0.243 (active)
same,normalized growth,[17],0.371 (active)
same,normalized growth,[18],0.974
same,normalized growth,[19],0.96
same,normalized growth,[20],0.975
same,normalized growth,[21],0.443 (active)
same,normalized growth,[22],0.967
same,normalized growth,[23],0.461 (active)
same,normalized growth,[24],0.387 (active)
same,normalized growth,[25],0.335 (active)
same,normalized growth,[26],0.173 (active)
same,normalized growth,[27],0.195 (active)
same,normalized growth,[28],0.235 (active)
same,normalized growth,[29],0.395 (active)
same,normalized growth,[30],0.975
same,normalized growth,[31],0.168 (active)
same,normalized growth,[32],0.953
same,normalized growth,[33],0.377 (active)
same,normalized growth,[34],0.987
same,normalized growth,[35],0.219 (active)
same,normalized growth,[36],0.166 (active)
same,normalized growth,[37],0.474 (active)
same,normalized growth,[38],0.347 (active)
same,normalized growth,[39],0.386 (active)
same,normalized growth,[40],0.974
same,normalized growth,[41],0.506 (active)
same,normalized growth,[42],0.335 (active)
same,normalized growth,[43],0.457 (active)
same,normalized growth,[44],0.404 (active)
same,normalized growth,[45],0.274 (active)
same,normalized growth,[46],0.962
same,normalized growth,[47],0.407 (active)
same,normalized growth,[48],0.973
same,normalized growth,[49],0.982
same,normalized growth,[50],0.477 (active)
same,normalized growth,[51],0.963
same,normalized growth,[52],0.156 (active)
same,normalized growth,[53],0.973
same,normalized growth,[54],0.973
same,normalized growth,[55],0.34 (active)
same,normalized growth,[56],0.966
same,normalized growth,[57],0.335 (active)
same,normalized growth,[58],0.549 (active)
same,normalized growth,[59],0.524 (active)
same,normalized growth,[60],0.225 (active)
same,normalized growth,[61],0.98
same,normalized growth,[62],0.233 (active)
same,normalized growth,[63],0.398 (active)
same,normalized growth,[64],0.455 (active)
same,normalized growth,[65],0.964
same,normalized growth,[66],0.206 (active)
same,normalized growth,[67],0.97
same,normalized growth,[68],0.974
same,normalized growth,[69],0.976
same,normalized growth,[70],0.973
same,normalized growth,[71],0.966
